Source: PubChem (National Center for Advancing Translational Sciences (NCATS))
G9a block = inhibitors of human histone lysine methyltransferase G9a; Q96KQ7; AID 504332; Potency, µM (series often up to 102 µM), without a hit: at the highest dose activity, negative = inhibition, actives largely listed as inhibitors; actives 8.8% (n = 350,000); G9a H3K9 monomethylation, AlphaScreen, 2 h; note: potency is the fitted concentration of half-maximal effect; % is set by controls: 0 for no effect and ±100 for the full control effect; nearly all actives have a fitted effect of over 75% in size
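G9a (20 nM) preincubated 15 min RT with compounds, then 500 nM biotinylated H3K9 peptide and 20 uM SAM added; 2 h RT reaction. Monomethyl-H3K9 product detected by AlphaScreen with anti-H3K9me1 antibody, streptavidin donor and anti-rabbit IgG acceptor beads.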
L3MBTL1 inh = inhibitors of human L3MBTL1; Q9Y468; AlphaScreen L3MBTL1–H3K9me1 peptide binding; Potency, µM (doses to about 57.1 µM), without a hit: top-dose activity, negative = inhibition, most hits filed as inhibitors; actives 0.66% (n = 230,000); note: potency is the fitted concentration of half-maximal effect; % is set by controls: 0 for no effect and ±100 for the full control effect; nearly all actives have a fitted effect of over 60% in size
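AlphaScreen proximity signal between nickel-chelate acceptor and streptavidin donor beads (final 10 ug/mL) reports binding of 50 nM L3MBTL1 to 75 nM biotin-H3 K9me1 peptide; complex incubated with compounds 30 min at room temperature; cefsulodin titration as control.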
HP1b chromo inh = inhibitors of HP1-beta chromodomain binding to methylated histone tails | P83916 | AlphaScreen HP1-beta / biotin-H3K9me3 peptide binding | Potency, µM (top dose mostly 114 µM), without a hit: at the top dose activity change, negative = inhibition, most hits filed as inhibitors | actives 0.56% (n = 390,000) | AID 540317; note: potency is the fitted concentration of half-maximal effect; nearly all actives have a fitted effect of over 70% in size
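Compound inhibition of the preformed complex between 50 nM HP1-beta and 50 nM biotinylated H3K9me3 peptide was read by AlphaScreen. Buffer was PBS pH 7.4 with 0.01% Tween-20. Incubations ran 30 min at room temperature, with 10 ug/mL donor/acceptor beads.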
PI5P4K alpha inh = blocks human PI5P4K alpha kinase activity | PI5P4Kalpha enzyme, ADP-Glo luminescence, 60 min; hits give low values | max response, % | actives 1.2% (n = 330,000) | P48426 | AID 652105; active = max response of -50% or lower; inconclusive = between -30% and -50%; inactive = -30% or higher; note: value at the top dose of about 77 µM; % is set by controls: 0 for no effect and ±100 for the full control effect
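Single end-point luminescence (ADP-Glo) quantified ADP from PI5P4Kalpha turnover; ATP 5 microM final, 1 h at RT, 0.1% CHAPS and 0.28 mM EGTA in HEPES pH 7.4.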
BAZ2B inh = inhibitors of human BAZ2B bromodomain. Potency, µM (top dose mostly 114 µM), for the others: top-dose activity change, negative = inhibition, hits mostly inhibitors. AlphaScreen BAZ2B-H3K14Ac peptide displacement. AID 504333. actives 4.4% (n = 360,000). Q9UIF8; note: potency is the fitted concentration of half-maximal effect; % is set by controls: 0 for no effect and ±100 for the full control effect; nearly all actives have a fitted effect of over 60% in size
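Inhibition is scored as reduced AlphaScreen emission. The BAZ2B/b-H3(5-23)K14Ac complex (50 nM each) in PBS pH 7.4, 0.01% Tween-20 meets compound (up to 110 uM) for 30 min at RT before bead addition.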
JMJD2A Tudor inh = JMJD2A Tudor domain (human) inhibition. AlphaScreen JMJD2A-Tudor / H3K4me3 peptide binding. Potency, µM (doses to about 114 µM), for the others: top-dose activity change, negative = inhibition, usual class: inhibitors. actives 4.4% (n = 390,000). AID 504339; note: potency is the fitted concentration of half-maximal effect; % is set by controls: 0 for no effect and ±100 for the full control effect; nearly all actives have a fitted effect of over 50% in size
Target sequence (O75164 whole entry, looked up, the tested form may be a part): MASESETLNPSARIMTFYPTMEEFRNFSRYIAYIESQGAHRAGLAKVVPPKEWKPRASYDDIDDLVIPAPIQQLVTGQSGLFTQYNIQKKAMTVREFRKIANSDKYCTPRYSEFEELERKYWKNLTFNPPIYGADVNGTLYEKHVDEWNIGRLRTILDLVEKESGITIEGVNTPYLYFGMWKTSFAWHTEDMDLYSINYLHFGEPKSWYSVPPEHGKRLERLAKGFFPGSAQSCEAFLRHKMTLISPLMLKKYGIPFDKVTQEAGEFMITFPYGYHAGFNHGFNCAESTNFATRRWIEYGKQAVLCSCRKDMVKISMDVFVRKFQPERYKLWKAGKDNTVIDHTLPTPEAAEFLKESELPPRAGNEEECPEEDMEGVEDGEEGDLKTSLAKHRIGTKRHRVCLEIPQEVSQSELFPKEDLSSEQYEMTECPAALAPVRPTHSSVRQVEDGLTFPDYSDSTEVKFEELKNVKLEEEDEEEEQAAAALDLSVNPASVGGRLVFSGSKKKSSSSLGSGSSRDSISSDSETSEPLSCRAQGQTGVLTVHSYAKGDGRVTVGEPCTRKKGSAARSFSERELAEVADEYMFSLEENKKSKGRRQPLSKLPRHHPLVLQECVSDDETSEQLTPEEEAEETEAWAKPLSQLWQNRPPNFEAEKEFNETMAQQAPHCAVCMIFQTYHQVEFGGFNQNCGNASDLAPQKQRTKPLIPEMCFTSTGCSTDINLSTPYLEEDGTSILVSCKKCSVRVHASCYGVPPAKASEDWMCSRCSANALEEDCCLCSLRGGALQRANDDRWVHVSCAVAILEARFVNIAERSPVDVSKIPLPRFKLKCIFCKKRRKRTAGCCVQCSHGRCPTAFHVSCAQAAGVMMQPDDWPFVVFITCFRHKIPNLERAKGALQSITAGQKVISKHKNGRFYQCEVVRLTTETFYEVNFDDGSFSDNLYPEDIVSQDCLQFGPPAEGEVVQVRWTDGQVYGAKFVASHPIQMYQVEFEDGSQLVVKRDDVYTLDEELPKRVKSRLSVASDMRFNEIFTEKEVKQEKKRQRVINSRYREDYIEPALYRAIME
Active calls of the source: *; ? = inconclusive; nt = no result shown; [ ] = another dose, or the depositor's remark. Only some compounds are listed: those with a hit (about 11% of all), similar ones and a draw of the others. Unless noted, calls come from the whole dose curve; as a rule, active = well fitted inhibition curve with a large enough effect; inconclusive = small, poorly fitted or top-dose-only effect; inactive = no such curve, though single readings can be large or run the other way.

SMILES | G9a block | L3MBTL1 inh | HP1b chromo inh | PI5P4K alpha inh | BAZ2B inh | JMJD2A Tudor inh
COc1ccc(NC(=O)CN2C(=O)/C(=C3\SC(=S)N(C4CCS(=O)(=O)C4)C3=O)c3ccccc32)cc1 (stereo not drawn) | nt | nt | ? | -25 | -20% | -6%
COc1ccc(C(=O)/C=C/NCc2ccc(F)cc2)cc1OC | 50µM* | -16% | 10% | 0 | -12% | -17%
COc1ccc(NS(=O)(=O)c2cc(C(=O)N3CCN(C/C=C/c4ccccc4)CC3)ccc2C)cc1 | 14µM* | -12% | -10% | 4 | 50µM* | ?
Nc1nc(SCC(=O)O)[nH]c(=O)c1NC(=O)c1ccco1 | nt | nt | 10% | 11 | -2% | -12%
CCN1CCN(c2ncc3c(n2)CCN(Cc2ccc(OC(C)C)cc2)C3)CC1 | ? | nt | -12% | nt | ? | ?
Cc1ccc(-c2cc(C(=O)Nc3ccc(S(=O)(=O)Nc4ncccn4)cc3)c3ccccc3n2)cc1 | 20%[59 µM] | 0% | 29% | ? | 8% | -4%
O=C1c2cccnc2C(O)N1Cc1ccco1 (stereo not drawn) | 6%[59 µM] | 1% | 12% | 12 | 10% | -14%
O=C(CSc1nnc(SCc2ccc(Cl)cc2)s1)N/N=C/c1c[nH]c2ccccc12 | ? | -15% | 6% | -14 | 35µM* | 89µM*
CC(=O)Nc1ccccc1OC1=N[S+](=O)([O-])c2ccccc21 | nt | nt | nt | nt | nt | -10%
Cc1ccc(S(=O)(=O)N(C)C)cc1NC(=O)COC(=O)C1CCCC1 | -18% | 1% | 20% | 0 | -3% | 20µM*
CCOC(=O)C1=C(C)NC(C)=C(C(=O)OCC)C1c1c(F)c(F)c(F)c(F)c1F | 37%[59 µM] | nt | nt | nt | nt | nt
Cc1nc2ccn(Cc3cccnc3)c(=O)c2cc1C(=O)Nc1ccc(F)cc1F | 9%[59 µM] | nt | 42% | nt | -4% | -8%
COc1ccc(Oc2ncc3ncc(=O)n(C[C@H]4CCCO4)c3n2)cc1 | 2%[12.7 µM] | nt | nt | nt | nt | nt
COc1ccc(/C=C/C(=O)C2C(=O)C=C(C)OC2=O)cc1O (stereo not drawn) | -23%[59 µM] | 2% | -17% | -2 | 50µM* | -23%
C#CCOCCOCCOCCNc1nc(N2CCN(C(=O)[C@H](Cc3cc4ccccc4[nH]3)n3cc([C@@H](N)C(C)CC)nn3)CC2)nc(N2CCN(C(=O)[C@H](Cc3cc4ccccc4[nH]3)n3cc([C@@H](N)CC(C)C)nn3)CC2)n1 (stereo partly drawn) | ? | ? | nt | nt | 35µM* | nt
Nc1nc(-c2ccc(Cl)cc2)c(N=Nc2ccc(S(=O)(=O)N3CCOCC3)cc2)s1 | ? | -6% | ? | 6 | 7.1µM* | ?
CC1CCCCN1CCCNC(=O)Cn1ncc2c3ccccc3n(Cc3ccccc3)c2c1=O (stereo not drawn) | -2%[59 µM] | nt | 46% | nt | -1% | -7%
O=c1cc(NC2CCCCC2)[nH]c(=O)[nH]1 | nt | nt | 4% | -4 | nt | -10%
Cc1ccccc1NC(=O)CN1C(=O)S/C(=C\c2ccc(-c3cccc(C(=O)O)c3C)o2)C1=O | 20µM* | -2% | -34% | 2 | -36% | -16%[11.4 µM]
COc1cc(NC(=O)NC(C)(C(F)(F)F)C(F)(F)F)cc(OC)c1OC | 50µM* | nt | 18% | -7 | 0% | -5%[57.1 µM]
Cc1cc2nnc(SC3CCCCN(C(=O)c4ccc(F)cc4)C3=O)n2c2ccccc12 (stereo not drawn) | 40µM* | 0% | 31% | -7 | 0% | ?
